The panel holds about 83,000 compounds, 20% with a hit somewhere; the sample as a whole holds those more often.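 In brief: 96-well plates, 48 h treatment, single concentration, percent growth endpoint.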
Experiments:
Assay in all cases: NCI-60 one-dose screen, 48 h (100 = growth as untreated, 0 = no growth, -100 = all killed); active = growth percent below 10; inactive = the rest
HT29 colon = conditions: 10 µM unless noted
SNB-75 CNS = conditions: 10 µM unless noted
SNB-19 CNS = conditions: 10 µM unless noted
U251 CNS = conditions: 10 µM unless noted
PC-3 prostate = conditions: 10 µM unless noted
SK-MEL-5 melanoma = conditions: 10 µM unless noted
UACC-62 melanoma = conditions: 10 µM unless noted
LOX IMVI melanoma = conditions: 10 µM
SK-MEL-2 melanoma = conditions: 10 µM unless noted
EKVX NSCLC = conditions: 10 µM unless noted
SN12C renal = conditions: 10 µM unless noted
UO-31 renal = conditions: 10 µM unless noted
TK-10 renal = conditions: 10 µM unless noted
ACHN renal = conditions: 10 µM unless noted
CAKI-1 renal = conditions: 10 µM unless noted
A498 renal = conditions: 10 µM unless noted
CCRF-CEM leukemia = conditions: 10 µM unless noted
MOLT-4 leukemia = conditions: 10 µM unless noted
SK-MEL-28 melanoma = conditions: 10 µM unless noted

Measured: growth

Cn1c(=O)c2[nH]c(CCCCC(=O)O)nc2n(C)c1=O
inactive: HT29 colon 110% | SNB-75 CNS 95.3% | SNB-19 CNS 114% | U251 CNS 106% | PC-3 prostate 92.4% | SK-MEL-5 melanoma 108% | UACC-62 melanoma 102% | LOX IMVI melanoma 99.4% | SK-MEL-2 melanoma 111% | EKVX NSCLC 131% | SN12C renal 104% | UO-31 renal 105% | TK-10 renal 98.4% | ACHN renal 103% | CAKI-1 renal 106% | A498 renal 113% | CCRF-CEM leukemia 75.6% | MOLT-4 leukemia 102%

CCC(/C=C\C(C)=O)CC
inactive: HT29 colon 107% | SNB-75 CNS 99% | SNB-19 CNS 99.5% | U251 CNS 96.6% | PC-3 prostate 91.3% | SK-MEL-5 melanoma 102% | UACC-62 melanoma 106% | LOX IMVI melanoma 97.4% | SK-MEL-28 melanoma 101% | SK-MEL-2 melanoma 112% | SN12C renal 98.3% | UO-31 renal 92.3% | TK-10 renal 102% | ACHN renal 102% | CAKI-1 renal 100% | A498 renal 90.4% | CCRF-CEM leukemia 105% | MOLT-4 leukemia 112%

Cc1ccc(NC(=S)N2CCOCC2)cc1C
inactive: HT29 colon 114% | SNB-75 CNS 106% | SNB-19 CNS 94.5% | PC-3 prostate 104% | SK-MEL-5 melanoma 96.5% | UACC-62 melanoma 94% | LOX IMVI melanoma 82.3% | SK-MEL-28 melanoma 111% | SK-MEL-2 melanoma 100% | UO-31 renal 66.3% | TK-10 renal 103% | ACHN renal 99.2% | CAKI-1 renal 101% | CCRF-CEM leukemia 109% | MOLT-4 leukemia 100%

Cc1ccc(S(=O)(=O)CCCl)cc1
inactive: HT29 colon 110% | SNB-75 CNS 94.7% | SNB-19 CNS 97.1% | U251 CNS 101% | PC-3 prostate 90.7% | SK-MEL-5 melanoma 114% | UACC-62 melanoma 99.8% | LOX IMVI melanoma 107% | SK-MEL-28 melanoma 115% | EKVX NSCLC 97.6% | UO-31 renal 74.2% | TK-10 renal 97.4% | ACHN renal 98.2% | CAKI-1 renal 117% | A498 renal 95.2% | CCRF-CEM leukemia 101% | MOLT-4 leukemia 95.5%

From PubChem BioAssay (NCI)
